Measured values published in PubChem BioAssay AID504834 (National Center for Advancing Translational Sciences (NCATS), 2011).
Where “and” joins values, the source holds several entries; their conditions need not be identical. Equal entries are not always repeated. In all, about 320,000 compounds went through this assay and about 22,000 (6.9%) were called active. Another 27% or so got no clear call; they are omitted. Calls come from the whole dose curve; as a rule, active = well fitted inhibition curve with a large enough effect; inconclusive = small, poorly fitted or top-dose-only effect, or another doubt; inactive = no such curve, though single readings can be large or run the other way. The full list was thinned out, with actives kept by preference. The source holds several records for some structures; these can differ, active in one and inactive in another.

Assay: Primary qHTS for delayed death inhibitors of the malarial parasite plastid, 96 hour incubation
Conditions: P. falciparum luciferase reporter growth; series mostly up to 28.7 µM; activity change, negative = inhibition: at the top concentration
Summary of the method: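 P. falciparum expressing integrated firefly luciferase grown in erythrocytes (2% hematocrit, 0.05% parasitemia final) with compounds for 96 hours at 37 C, 5% CO2. Growth inhibition read as loss of luminescence after adding luciferase detection reagent.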
% is set by controls: 0 for no effect and ±100 for the full control effect; potency is the fitted concentration of half-maximal effect.

**Q.** Which “activity change, negative = inhibition” value does the source give for `CCOCCCN(C(=O)Cn1nnc(-c2ccc(OC)c(OC)c2)n1)C(CC)C(=O)NC1CCCC1` (stereo not given) here?
**A.** The value was 5.08% (inactive).

**Q.** For `Cc1nn(-c2ccccn2)c2c1C(c1ccncc1)C1=C(CC(C)(C)CC1=O)N2` (stereo not given), which Potency is on record?
**A.** The Potency was 5.86 µM (active).

**Q.** Which Potency does the source give for `Cc1ccc(/C=N/NC(=S)Nc2cccc(S(=O)(=O)N(C)C)c2)o1` here?
**A.** The Potency was 6.57 µM (active).

**Q.** Which Potency does the source give for `Cc1ccc2nc(N3C(=O)C(O)=C(C(=O)c4ccco4)C3c3cccc(O)c3)sc2c1` (stereo not given) here?
**A.** Its Potency is 9.28 µM (active).

**Q.** Which “activity change, negative = inhibition” value does the source give for `Cc1ccc(NC(=O)NC(=O)c2ccccc2)cc1F` here?
**A.** The value was 9.94% (inactive).

**Q.** For `Cn1c(C(=O)N2CCCC(C(=O)NCc3ccccc3)C2)cc2sccc21` (stereo not given), which “activity change, negative = inhibition” value is on record?
**A.** Its value is 21.5% (inactive).

**Q.** For `O=S(=O)(c1ccc2c(c1)OCCO2)N1CCc2ccccc21`, which “activity change, negative = inhibition” value is on record?
**A.** Its value is 0% (inactive).

**Q.** For `CCC(C(=O)NC1CCCC1)N(C(=O)Cn1nnc(-c2ccc(C)o2)n1)c1ccc(OC)c(OC)c1` (stereo not given), which “activity change, negative = inhibition” value is on record?
**A.** Its value is -18.7% (inactive).

**Q.** Which “activity change, negative = inhibition” value does the source give for `COCc1ccc(C(=O)NC2CC(C)(C)Cc3c2cnn3-c2ccc(C)cc2)o1` (stereo not given) here?
**A.** The value was -8.09% (inactive).

**Q.** Which “activity change, negative = inhibition” value does the source give for `COc1cccc(/C=N/NC(=O)c2[nH]nc3c2CCc2ccccc2-3)c1O` here?
**A.** The value was 11.3% (inactive).

**Q.** With `COC(=O)c1ccc(CN2C(=O)NC(c3ccccc3)(c3ccccc3)C2=O)o1` as the compound, how does the “activity change, negative = inhibition” value read?
**A.** The value was -23.7% (inactive).

**Q.** With `CC(=O)Nc1cccc(C(=O)OCN2C(=O)c3ccccc3C2=O)c1` as the compound, how does the “activity change, negative = inhibition” value read?
**A.** Its value is -2.17% (inactive).

**Q.** Which Potency does the source give for `C/C(CCC(=O)OC[C@H]1O[C@H](C#Cc2ccccc2)C=C[C@@H]1Oc1ccc(C)cc1)=N\OC[C@@H](O)[C@H]1O[C@@H]2OC(C)(C)O[C@@H]2[C@H]1O` here?
**A.** Its Potency is 13.1 µM (active).

**Q.** For `CCC(=O)Nc1ccc(Nc2nc(Cl)nc(Nc3ccc(NC(=O)CC)cc3)n2)cc1`, which “activity change, negative = inhibition” value is on record?
**A.** Its value is 11.2% (inactive).

**Q.** For `CC(=O)NCC(O)c1ccc([N+](=O)[O-])cc1` (stereo not given), which “activity change, negative = inhibition” value is on record?
**A.** Its value is 10.7% (inactive).

**Q.** Which “activity change, negative = inhibition” value does the source give for `COc1cccc(COc2ccc(N(C)S(=O)(=O)c3ccccc3)cc2)c1` here?
**A.** The value was -12.1% (inactive).

**Q.** With `O=C(NCc1ccccc1Cl)c1ccc2c(=O)n(CC3CCCO3)c(=S)[nH]c2c1` (stereo not given) as the compound, how does the “activity change, negative = inhibition” value read?
**A.** Its value is 45.6% (inactive).

**Q.** Which “activity change, negative = inhibition” value does the source give for `O=C(Nc1cccnc1)c1cccc(S(=O)(=O)N2CCCC2)c1` here?
**A.** Its value is 22.3% (inactive).

**Q.** Which “activity change, negative = inhibition” value does the source give for `CCn1c(=O)c(C(=O)NCc2ccc3c(c2)OCO3)c(O)c2ccccc21` here?
**A.** Its value is 12.7% (inactive).

**Q.** Which “activity change, negative = inhibition” value does the source give for `Cc1cccc(NC(=O)NC(=S)NC(=O)c2ccccc2)c1` here?
**A.** Its value is 111% (inactive).

**Q.** Which “activity change, negative = inhibition” value does the source give for `COc1ccc(OC)c(CCNC(=O)c2nn(C)c3c2CS(=O)(=O)c2ccccc2-3)c1` here?
**A.** The value was 32.5% (inactive).

**Q.** Which “activity change, negative = inhibition” value does the source give for `Cc1cc(NS(=O)(=O)c2ccccc2)no1` here?
**A.** Its value is 42.6% (inactive).

**Q.** With `O=C(NNC(=O)C(O)c1ccccc1)NC1CCCCC1` (stereo not given) as the compound, how does the “activity change, negative = inhibition” value read?
**A.** Its value is 56.9% (inactive).

**Q.** With `NCC(O)c1ccc(O)cc1` (stereo not given) as the compound, how does the Potency read?
**A.** The Potency was “inactive and 4.26 µM (active)”.

**Q.** Which “activity change, negative = inhibition” value does the source give for `COC(=O)c1sc(NC(=S)NC(=O)c2ccc(C)cc2)nc1C` here?
**A.** The value was 129% (inactive).

**Q.** For `Cn1ncc(Br)c1C(=O)NC1CCCC1`, which “activity change, negative = inhibition” value is on record?
**A.** The value was 13.9% (inactive).

**Q.** For `Cc1noc(C)c1C(=O)NCC1COc2ccccc2O1` (stereo not given), which “activity change, negative = inhibition” value is on record?
**A.** Its value is 12.1% (inactive).

**Q.** With `CN(C(=O)CN1C(=O)S/C(=C\c2ccccc2F)C1=O)C1CCS(=O)(=O)C1` (stereo not given) as the compound, how does the “activity change, negative = inhibition” value read?
**A.** Its value is 6.95% (inactive).

**Q.** Which “activity change, negative = inhibition” value does the source give for `Cc1cc(-c2nnc(SCC(=O)Nc3ccc(S(N)(=O)=O)cc3)n2N)n[nH]1` here?
**A.** Its value is -27.2% (inactive).

**Q.** With `Cn1nccc1/C=N\NC(=O)c1ccc(Cl)cc1` as the compound, how does the “activity change, negative = inhibition” value read?
**A.** The value was 17.8% (inactive).

**Q.** For `CCCCN(CC(=O)Nc1cccc(S(=O)(=O)N2CCCC2)c1)Cc1nc2ccccc2c(=O)[nH]1`, which Potency is on record?
**A.** Its Potency is 5.86 µM (active).

**Q.** With `O=C1CSc2ccc(S(=O)(=O)NCc3ccccc3)cc2N1` as the compound, how does the “activity change, negative = inhibition” value read?
**A.** The value was -13.5% (inactive).

**Q.** Which Potency does the source give for `O=C(CCl)Nc1ccc(Sc2ccc(NC(=O)CCl)cc2)cc1` here?
**A.** Its Potency is 1.85 µM (active).

**Q.** With `Cc1ccc(-c2nnc(SCC(=O)N/N=C/c3cccs3)n2-c2ccc(C)cc2)cc1` as the compound, how does the Potency read?
**A.** The Potency was 13.1 µM (active).

**Q.** For `COc1ccc(C(C(=O)NC2CCCC2)N(CCCO)C(=O)Cn2nnc(-c3ccc(C)o3)n2)cc1` (stereo not given), which Potency is on record?
**A.** The Potency was 3.7 µM (active).

**Q.** Which “activity change, negative = inhibition” value does the source give for `CCN(CC(=O)Nc1cccc(S(N)(=O)=O)c1)Cc1nc2ccccc2c(=O)[nH]1` here?
**A.** The value was -6.39% (inactive).

**Q.** Which “activity change, negative = inhibition” value does the source give for `CCC(C)(C)NC(=O)CN(C(=O)CCC(=O)Nc1nccs1)c1ccc2c(c1)OCO2` here?
**A.** The value was -16.6% (inactive).

**Q.** With `CCCc1nnc(NC(=O)CCC(=O)NC2CC2)s1` as the compound, how does the “activity change, negative = inhibition” value read?
**A.** The value was 6.55% (inactive).

**Q.** Which “activity change, negative = inhibition” value does the source give for `O=C(Nc1ccc(F)cc1)c1ccc(S(=O)(=O)NCc2cccnc2)cc1` here?
**A.** Its value is 6.72% (inactive).

**Q.** With `COc1ccc(C(=O)N2CCN(c3ncccn3)CC2)cc1S(=O)(=O)N1CCOCC1` as the compound, how does the “activity change, negative = inhibition” value read?
**A.** The value was 29.3% (inactive).

**Q.** For `Cc1nc(/N=C(\N)NC(=O)NC2CCCCC2)nc2ccccc12`, which Potency is on record?
**A.** The Potency was 3.29 µM (active).

**Q.** For `Cc1nnc(NC(=O)Nc2ccc(Cl)c(Cl)c2)s1`, which “activity change, negative = inhibition” value is on record?
**A.** Its value is -59% (inactive).

**Q.** Which Potency does the source give for `O=C(Nc1nccs1)C1CCN(S(=O)(=O)c2ccc(Cl)c(C(F)(F)F)c2)CC1` here?
**A.** Its Potency is 13.1 µM (active).

**Q.** With `CCOC(=O)c1c(C)[nH]c(C(=O)OCC(=O)c2ccc(OC)cc2OC)c1C` as the compound, how does the “activity change, negative = inhibition” value read?
**A.** The value was 116% (inactive).

**Q.** With `Cn1nccc1NS(=O)(=O)c1ccc(F)cc1` as the compound, how does the “activity change, negative = inhibition” value read?
**A.** The value was -10.2% (inactive).

**Q.** With `Cc1nc2cccnc2nc1C` as the compound, how does the “activity change, negative = inhibition” value read?
**A.** Its value is 36.2% (inactive).

**Q.** With `COc1ccc(C(=O)OCC(=O)Nc2ccc3[nH]c(=O)[nH]c3c2)c(OC)c1OC` as the compound, how does the “activity change, negative = inhibition” value read?
**A.** Its value is 7.27% (inactive).

**Q.** With `Cc1ccc(C)c(N2CCN(C(=O)Cn3ncn4cccc4c3=O)CC2)c1` as the compound, how does the “activity change, negative = inhibition” value read?
**A.** Its value is 20.2% (inactive).

**Q.** Which “activity change, negative = inhibition” value does the source give for `Cc1ccc2nc(N(CCN(C)C)C(=O)C3=COCCO3)sc2c1` here?
**A.** Its value is -2.19% (inactive).

**Q.** Which “activity change, negative = inhibition” value does the source give for `NC(=O)CSc1nnc(NC(=O)c2ccc3ccccc3c2)s1` here?
**A.** The value was 194% (inactive).

**Q.** With `O=C(Nc1ccc2ccccc2c1)Nc1ccc2snnc2c1` as the compound, how does the Potency read?
**A.** Its Potency is 4.65 µM (active).

**Q.** Which “activity change, negative = inhibition” value does the source give for `CN(C(=O)c1cccc([N+](=O)[O-])c1)c1ccccc1C(=O)NCc1ccccc1` here?
**A.** The value was 9.28% (inactive).

**Q.** With `O=C(C1CC1)N1N=C(c2ccc(Br)cc2)CC1(O)C(F)(F)F` (stereo not given) as the compound, how does the “activity change, negative = inhibition” value read?
**A.** Its value is -6.38% (inactive).

**Q.** For `Cc1ccc2cccc(OCCCOc3ccccc3CO)c2n1`, which “activity change, negative = inhibition” value is on record?
**A.** Its value is 42.1% (inactive).

**Q.** Which “activity change, negative = inhibition” value does the source give for `N#CCCN1CCN(S(=O)(=O)c2ccc(S(=O)(=O)N3CCCC3)cc2)CC1` here?
**A.** The value was 13.4% (inactive).

**Q.** With `COc1ccccc1/C=C/C(=O)OCC(=O)NC1CCCCCC1` as the compound, how does the “activity change, negative = inhibition” value read?
**A.** Its value is -6.99% (inactive).

**Q.** With `Cc1ccc(CNC(=O)Cn2c(=O)c3sccc3n(Cc3cccc([N+](=O)[O-])c3)c2=O)cc1` as the compound, how does the Potency read?
**A.** Its Potency is 8.28 µM (active).

**Q.** With `COc1ccc(C(=O)NCc2nnc(SCC(=O)NC3=NCCS3)n2C)cc1` as the compound, how does the “activity change, negative = inhibition” value read?
**A.** Its value is 16.2% (inactive).

**Q.** With `COc1ccc(S(=O)(=O)N2CCCCC2)cc1NC(=O)C1CC(=O)N(c2ccc3c(c2)OCCO3)C1` (stereo not given) as the compound, how does the “activity change, negative = inhibition” value read?
**A.** Its value is -18.4% (inactive).

**Q.** With `COCCNC(=O)c1ccc2nc(Cc3ccc(OC)c(OC)c3)oc2c1` as the compound, how does the “activity change, negative = inhibition” value read?
**A.** Its value is -26.7% (inactive).

**Q.** With `COc1ccc(C(CC(=O)Nc2ccc(C)cc2)NC(=O)C(F)(F)F)cc1` (stereo not given) as the compound, how does the “activity change, negative = inhibition” value read?
**A.** Its value is 22.6% (inactive).

**Q.** For `O=C(Cn1c(-c2ccccn2)nc2ccccc21)NCCN1CCOCC1`, which “activity change, negative = inhibition” value is on record?
**A.** Its value is -0.622% (inactive).

**Q.** Which “activity change, negative = inhibition” value does the source give for `O=C(Nc1ccncc1)c1ccccc1[N+](=O)[O-]` here?
**A.** The value was 0% (inactive).

**Q.** For `COc1ccc(-c2noc(C(C)NS(=O)(=O)c3ccc(NC(C)=O)cc3)n2)cc1` (stereo not given), which “activity change, negative = inhibition” value is on record?
**A.** The value was -5.21% (inactive).

**Q.** For `COc1ccc(OCC(=O)Nc2ccc(NC(=O)c3ccco3)c(C)c2)cc1`, which “activity change, negative = inhibition” value is on record?
**A.** The value was -10.7% (inactive).
